Shown are actives, neighbours in structure and some others; about 12% of the full set was active somewhere.
JMJD2A Tudor = blocks the human JMJD2A Tudor domain; O75164; AlphaScreen JMJD2A-Tudor / H3K4me3 peptide binding; Potency, µM (doses to about 114 µM), inactives show at the highest dose activity change, negative = inhibition, usual class: inhibitors; hit rate 4.4% among 390,000; also: % is scaled to controls: 0 for no effect and ±100 for the full control effect; nearly all actives have a fitted effect of over 50% in size
BAZ2B block = inhibitors of human BAZ2B bromodomain. Q9UIF8. AlphaScreen BAZ2B-H3K14Ac peptide displacement. Potency, µM (doses to about 114 µM), inactives show top-dose activity change, negative = inhibition, actives largely listed as inhibitors. hit rate 4.4% among 360,000. AID 504333; also: % is scaled to controls: 0 for no effect and ±100 for the full control effect; nearly all actives have a fitted effect of over 60% in size
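Inhibition is scored as reduced AlphaScreen emission. The BAZ2B/b-H3(5-23)K14Ac complex (50 nM each) in PBS pH 7.4, 0.01% Tween-20 meets compound (up to 110 uM) for 30 min at RT before bead addition.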
G9a inh = blocks human histone lysine methyltransferase G9a; hit rate 8.8% among 350,000; G9a H3K9 monomethylation, AlphaScreen, 2 h; Q96KQ7; Potency, µM (titrated, usually from 102 µM), without a hit: at the top dose activity, negative = inhibition, actives largely listed as inhibitors; AID 504332; also: % is scaled to controls: 0 for no effect and ±100 for the full control effect; nearly all actives have a fitted effect of over 75% in size
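Chemiluminescent proximity detection of H3K9 monomethylation, read after 10 min bead incubation in the dark. Reaction: 20 nM G9a, 500 nM biotin-H3K9 peptide, 20 uM SAM cofactor, 2 h, room temperature, following 15 min enzyme-compound preincubation.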
Sfp inh = inhibitors of Bacillus subtilis Sfp phosphopantetheinyl transferase. Q9F4F7. Potency, µM, inactives show largest response in the series, negative = inhibition, most hits filed as inhibitors. hit rate 3.5% among 310,000. Biochemical Sfp PPTase activity, qHTS;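 also: the enzyme is Sfp with the accession as filed and its product quenches rhodamine fluorescence; 0% = enzyme reaction without inhibitor and -100% = no enzyme wells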
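After 15 min at room temperature with compound, 15 nM Sfp received 5 uM rhodamine-CoA plus 12.5 uM BHQ-2-ybbR (50 mM Hepes pH 7.6, 10 mM MgCl2). Rate came from the fluorescence difference over 30 min, ex 525/em 598 nm.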
HP1b chromo inh = blocks HP1-beta chromodomain binding to methylated histone tails; P83916; hit rate 0.56% among 390,000; Potency, µM (top dose mostly 114 µM), for the others: at the highest dose activity change, negative = inhibition, usual class: inhibitors; AlphaScreen HP1-beta / biotin-H3K9me3 peptide binding; also: nearly all actives have a fitted effect of over 70% in size
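HP1-beta protein (50 nM final) preincubated 30 min at room temperature with biotinylated H3(1-18)K9me3 peptide (50 nM) in PBS pH 7.4, 0.01% Tween-20, then compound added for 30 min. AlphaScreen streptavidin donor/nickel chelate acceptor beads (10 ug/mL final), 30 min dark, luminescence read.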
L3MBTL1 block = blocks human L3MBTL1; AID 485360; AlphaScreen L3MBTL1–H3K9me1 peptide binding; Q9Y468; hit rate 0.66% among 230,000; Potency, µM (series often up to 57.1 µM), for inactives: top-dose activity, negative = inhibition, actives largely listed as inhibitors; also: % is scaled to controls: 0 for no effect and ±100 for the full control effect; nearly all actives have a fitted effect of over 60% in size
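L3MBTL1 (50 nM) pre-complexed 30 min with biotinylated H3(1-15)K9me1 peptide (75 nM), then compounds added for 30 min at room temperature; AlphaScreen streptavidin donor/nickel chelate acceptor beads (10 ug/mL final) read after 30 min dark incubation.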
* marks the source's active call; other numbers are inactive results; ? = inconclusive; . = not tested or not shown; ! = not confirmed by another sample; [ ] = dose if it differs, or a comment. Calls follow the shape of the dose curve; as a rule, active = well fitted curve in the direction sought with a large enough effect; inconclusive = small, poorly fitted or top-dose-only effect, or another doubt; inactive = no such curve, though single readings can be large; an effect the other way counts as inactive or inconclusive. Potency is read from the fitted curve at half-maximal effect.

SMILES	JMJD2A Tudor	BAZ2B block	G9a inh	Sfp inh	HP1b chromo inh	L3MBTL1 block
COc1cccc(N2CC(NC(=O)c3ccc(S(=O)(=O)N4CCCC4)cc3)CC2=O)c1 (configuration not stated)	-9%	0%	-2%[59 µM]	.	22%	.
O=C(CSc1ccc(-c2cccs2)nn1)N1CCCCCC1	-1%	1%	-11%[59 µM]	1%	41%	9%
COc1cccc(NC(=O)Cn2c(=O)n(CCCC(=O)NCc3ccc4c(c3)OCO4)c(=O)c3ccccc32)c1	-13%	3%	6%[59 µM]	.	3%	.
Cn1c(=O)c(-c2cc(=O)[nH][nH]2)c(O)c2ccccc21	35µM*	56µM*	-28%	22%	8%	-14%
CCOC(=O)C1=C(C)OC(N)=C(C#N)C1c1cc2cc(C)ccc2nc1N1CCCCC1 (configuration not stated)	-3%	-12%	10µM*	-3%	53%	3%
COc1cc(-c2noc(-c3ccc(NCc4cccnc4)c([N+](=O)[O-])c3)n2)cc(OC)c1OC	-20%	?	?	.	55%	.
COc1ccc(CCNC(=O)c2nc(SCc3ccccc3F)ncc2Cl)cc1OC	-34%	-28%	-23%[59 µM]	.	-3%	.
Cc1cc2oc(=O)cc(-c3ccccc3)c2c(C)c1-c1ccc(N(C)C)cc1	?	.	28µM*	-7%	-12%	-20%
C/C(=N\NC(=S)NCCc1ccccc1)c1cccs1	?	35µM*	?	7%	?	?
COC1C(O)COC1/C=C/c1ccccc1 (configuration not stated)	.	.	.	7%	.	.
COc1cccc(/C=N/Nc2cc(N3CCOCC3)ncn2)c1O	45µM*	2.8µM*	45%	7%	37%	?
COc1ccc(C(=O)c2cn(Cc3cccc(C)c3)c3cc4c(cc3c2=O)OCCO4)cc1OC	-18%	-28%	-28%[59 µM]	.	26%	.
COc1cc(NC(=O)COc2c(C)cc(C)cc2[N+](=O)[O-])c(OC)cc1Cl	-21%	-35%	22%[59 µM]	50µM*	-1%	-11%
Cc1nn(S(=O)(=O)c2ccc(F)cc2)c(C)c1S(=O)(=O)N1CCCCCC1	-11%	0%	1%[59 µM]	.	11%[57 µM]	.
CCn1cc(C(=O)N2CCN(c3cccc(Cl)c3)CC2)c(=O)c2cc(S(=O)(=O)N3CCOCC3)ccc21	-27%	.	-1%[59 µM]	.	5%	.
O=C(N/N=C/c1ccccn1)C1CC1	1.3µM*	?	3.5µM*	79µM*	10%	.
C=CCn1c(-c2cccc(S(=O)(=O)N3CCOCC3)c2)n[nH]c1=S	7.1µM*	4%	7.1µM*	.	11%	7%
CCOc1ccc(-c2nc(CSCC(=O)NC3CCCc4ccccc43)c(C)o2)cc1 (configuration not stated)	-27%	?	?	22µM*	26%	.
CC1CCC(NC(=O)COC(=O)CSc2ccc(C(N)=O)cc2[N+](=O)[O-])CC1 (configuration not stated)	-17%	-6%	50µM*	.	30%	4%
COc1ccccc1NC(=O)C(=O)NNS(=O)(=O)c1ccc2ccccc2c1	-7%	?	13%	6%	37%	.
CC(C)(C)c1ccc(OC2C(O)COC2/C=C/C#Cc2ccccc2)cc1 (configuration not stated)	.	.	.	13%	.	.
COCCn1c(=S)[nH]c2ncccc2c1=O	14µM*	-23%	?	-21%	16%	3%
COc1cccc(C(=O)Nc2cccc(-c3cn4c(C)csc4n3)c2)c1OC	?	?	-3%[59 µM]	.	0%[57 µM]	.
COc1ccc(-n2sc3ccc(F)cc3c2=O)cc1	11µM*	8.9µM*	0%[0.501 µM]	.	-5%	-1%
Cc1nn(CC(=O)OC(C)C(=O)Nc2ccccc2[N+](=O)[O-])c(C)c1[N+](=O)[O-] (configuration not stated)	-15%	5%	79µM*	-11%	-7%	-1%
SMILES	JMJD2A Tudor	BAZ2B block	G9a inh	Sfp inh	HP1b chromo inh	L3MBTL1 block
COc1ccc(C2=C(N)c3ccccc3C2=O)cc1	-17%	-30%	?	10%	6%	.
COc1ccccc1-c1sc2cc3c(cc2c1C#CCO)OCO3	-21%	-16%	5%[0.501 µM]	.	34%	-6%
Clc1ccccc1OCCCCN1CCCCC1	28µM*	?	.	-21%	?	1%
COc1ccc(CCNC(=O)CCCn2c(=O)c3ccccc3n(CC(=O)Nc3cccc(C)c3)c2=O)cc1OC	-19%	0%	-3%[59 µM]	.	22%	.
Cc1ccc(C)c(N2CCN(C(=O)CS(=O)(=O)c3cccc4nsnc34)CC2)c1	-33%	?	2%[59 µM]	.	3%[57 µM]	.
COc1cc2c3c(c1)/C(=C1/SC(NC(C)=O)=NC1=O)C(=O)N3C(C)(C)C=C2C	?	20µM*	?	35µM*	?	-13%
CCn1c(CNC(=O)c2ccc(OC)cc2)nnc1SCC(=O)Nc1ccc(OC)cc1	5%	-4%	7%[59 µM]	.	29%	.
COc1ccc(OCC(=O)NCC(c2ccc(Cl)cc2)N2CCCCC2)cc1 (configuration not stated)	-11%	-24%	-4%[59 µM]	.	23%	.
Cn1nnc(C(O)CNCc2ccc(Cl)cc2)n1 (configuration not stated)	-3%	-31%	-48%[59 µM]	6%	32%	.
COc1ccc(NC(=O)c2c(NCc3ccc(C)o3)sc3c2CCCCC3)c(OC)c1	50µM*	18%	13%[59 µM]	.	-17%	.
Cc1nnc2sc(-c3ccncc3)nn12	-12%	-30%	11%[59 µM]	-3%	35%	0%
C/C(=N\NC(=S)NCc1ccccc1)c1ccc2ccccc2c1	-38%	?	1%[59 µM]	-14%	-11%	-9%
Fc1ccc(-c2nnc(CN3CCN(c4ccccn4)CC3)o2)cc1	-1%	-13%	0%[59 µM]	.	22%	.
O=C(O)CCNc1ccc(NCCC(=O)O)c2c1C(=O)c1ccccc1C2=O	22µM*	11µM*	13µM*	-13%	14µM*	.
CC(=O)c1cccc(NC(=O)Nc2cc3sccc3n2C)c1	.	?	?	40µM*	.	-8%
Cc1ccc(CCc2nnc(SCC(=O)Nc3ccccc3Cl)n2-c2ccccc2)o1	-33%	?	28µM*	-22%	-4%	-10%
C=CCn1c(-c2ccc(Cl)cc2)c[nH]c1=S	25µM*	-27%	1.4µM*	3%	9%	-5%

Screening data deposited in PubChem by National Center for Advancing Translational Sciences (NCATS).
